Results as given in the supplement of paper PMC10849652.
About 8,800 targets were measured; listed, in parts, are those with a hit and a random draw of the rest. About 0.5% of all pairs of compound and target were hits.

Tests used:
Assay in all cases: log2 fold change, soluble protein after heating vs DMSO (PISA); higher = thermal stabilisation; K562 lysate, 10 uM; active = over 0.2 and 3.5 SD of the protein, either way, in both replicates (recomputed)
nilotinib = compound: Cc1cn(-c2cc(NC(=O)c3ccc(C)c(Nc4nccc(-c5cccnc5)n4)c3)cc(C(F)(F)F)c2)cn1 [nilotinib]
Method in brief: (§1)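 Following dounce homogenisation of K562 pellets in PBS pH 7.4 with 1 mM MgCl2, crude extract at 1 mg/mL protein was incubated for 30 min with 10 μM compound. Aliquots were then heated for 3 min over 48°C-58°C and pooled, NP-40 was added to 0.5% at 4°C, and soluble protein was recovered as the supernatant at 21,000xg for 90 min. Channel-sum-equalised TMTpro 16plex LC-MS/MS quantified this protein. Each value, from duplicates, is a log-two fold change in thermal stability relative to solvent controls.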

[1] = compound: Cc1nc(Nc2n[nH]c3c2CN(C(=O)N[C@H](CN(C)C)c2ccccc2)C3(C)C)c2sccc2n1
Method in brief: as §1

dasatinib = compound: Cc1nc(Nc2ncc(C(=O)Nc3c(C)cccc3Cl)s2)cc(N2CCN(CCO)CC2)n1 [dasatinib]
Method in brief: as §1

[2] = compound: Cc1ncc(-c2ccnc(Nc3ccc(S(C)(=O)=O)cc3)n2)n1C(C)C
Method in brief: as §1

[3] = compound: Cn1cc(-c2ccc3c(c2)CCN3C(=O)Cc2cccc(C(F)(F)F)c2)c2c(N)ncnc21
Method in brief: as §1

quisinostat = compound: Cn1cc(CNCC2CCN(c3ncc(C(=O)NO)cn3)CC2)c2ccccc21 [quisinostat]
Method in brief: as §1

tipifarnib = compound: Cn1cncc1[C@@](N)(c1ccc(Cl)cc1)c1ccc2c(c1)c(-c1cccc(Cl)c1)cc(=O)n2C [tipifarnib]
Method in brief: as §1

[4] = compound: NC(=O)Nc1cc(-c2cccc(F)c2)sc1C(=O)N[C@H]1CCCNC1
Method in brief: as §1

[5] = compound: NC(=O)c1cnc(N[C@@H]2CCCC[C@@H]2N)nc1Nc1cccc(-n2nccn2)c1
Method in brief: as §1

[6] = compound: NC1(c2ccc(-c3nc4ccn5c(=O)[nH]nc5c4cc3-c3ccccc3)cc2)CCC1
Method in brief: as §1

[7] = compound: NCC(=O)Nc1ccc(-n2nc(C(F)(F)F)cc2-c2ccc3c(ccc4ccccc43)c2)cc1
Method in brief: as §1

vorinostat = compound: O=C(CCCCCCC(=O)Nc1ccccc1)NO [vorinostat]
Method in brief: as §1

silmitasertib = compound: O=C(O)c1ccc2c(c1)nc(Nc1cccc(Cl)c1)c1ccncc12 [silmitasertib]
Method in brief: as §1

[8] = compound: O=C1NC(=O)C(c2cnc3ccccn23)=C1c1cn2c3c(cc(F)cc13)CN(C(=O)N1CCCCC1)CC2
Method in brief: as §1

entospletinib = compound: c1cn2cc(-c3ccc4cn[nH]c4c3)nc(Nc3ccc(N4CCOCC4)cc3)c2n1 [entospletinib]
Method in brief: as §1

Measured: log2 fold change

ZMAT2 (UniProt Q96NC0)
UniProt Q96NC0, sequence (Q96NC0 whole entry, looked up): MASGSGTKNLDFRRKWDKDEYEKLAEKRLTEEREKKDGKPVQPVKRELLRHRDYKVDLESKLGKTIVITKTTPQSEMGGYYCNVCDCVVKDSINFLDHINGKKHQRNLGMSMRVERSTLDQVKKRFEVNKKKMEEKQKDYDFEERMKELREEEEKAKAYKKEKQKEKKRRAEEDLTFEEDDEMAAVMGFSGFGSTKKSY
inactive: nilotinib -0.014 | [1] 0.037 | dasatinib 0.022 | [2] 0.027 | [3] 0.033 | quisinostat -0.066 | tipifarnib -0.013 | [4] -0.044 | [5] 0.002 | [6] -0.03 | [7] 0.033 | vorinostat 0.188 | silmitasertib -0.051 | [8] -0.024 | entospletinib 0.021

YTHDF3 (UniProt Q7Z739)
inactive: nilotinib -0.246 | [1] -0.038 | dasatinib 0.022 | [2] 0.014 | [3] -0.006 | quisinostat -0.06 | tipifarnib -0.311 | [4] 0.063 | [5] -0.016 | [6] -0.039 | [7] 0.064 | vorinostat 0.03 | silmitasertib -0.084 | [8] -0.169 | entospletinib 0.006

VPS39 (UniProt Q96JC1)
inactive: nilotinib 0.03 | [1] -0.008 | dasatinib -0.044 | [2] 0.024 | [3] -0.003 | quisinostat -0.046 | tipifarnib 0.002 | [4] 0.005 | [5] -0.008 | [6] -0.003 | [7] 0.009 | vorinostat -0.194 | silmitasertib 0.01 | [8] -0.005 | entospletinib 0.013

WDR36 (UniProt Q8NI36)
inactive: nilotinib 0.003 | [1] -0.015 | dasatinib 0.012 | [2] 0.002 | [3] 0.025 | quisinostat -0.014 | tipifarnib -0.002 | [4] 0.03 | [5] -0.004 | [6] -0.01 | [7] -0.051 | silmitasertib 0.044 | [8] 0.028 | entospletinib -0.011
active: vorinostat -0.345

ZC2HC1A (UniProt Q96GY0)
UniProt Q96GY0, sequence (Q96GY0 whole entry, looked up): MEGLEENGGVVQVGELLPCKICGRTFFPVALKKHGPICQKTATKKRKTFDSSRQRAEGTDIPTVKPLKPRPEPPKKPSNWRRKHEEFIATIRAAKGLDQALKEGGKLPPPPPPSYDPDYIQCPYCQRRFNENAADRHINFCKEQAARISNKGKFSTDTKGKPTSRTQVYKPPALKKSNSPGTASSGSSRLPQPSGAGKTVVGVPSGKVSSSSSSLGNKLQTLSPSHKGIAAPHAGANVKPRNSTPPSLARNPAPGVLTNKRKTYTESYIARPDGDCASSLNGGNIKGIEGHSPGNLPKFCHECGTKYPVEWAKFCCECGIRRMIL
inactive: nilotinib 0 | [1] 0.005 | dasatinib -0.085 | [2] 0.002 | [3] 0.1 | quisinostat -0.082 | tipifarnib -0.02 | [4] -0.014 | [5] 0.04 | [6] -0.092 | [7] 0.104 | vorinostat -0.066 | silmitasertib 0.054 | [8] -0.008 | entospletinib -0.005

WDR77 (UniProt Q9BQA1)
inactive: nilotinib 0.056 | [1] 0.028 | dasatinib 0.093 | [2] 0 | [3] -0.013 | quisinostat 0.014 | tipifarnib 0.048 | [4] 0.006 | [5] -0.008 | [6] 0.039 | [7] -0.052 | vorinostat -0.067 | silmitasertib 0.041 | [8] -0.01 | entospletinib 0.006

WDR20 isoform 7 (UniProt Q8TBZ3)
inactive: nilotinib -0.001 | [1] 0.029 | dasatinib 0.055 | [2] -0.229 | [3] 0.038 | quisinostat 0.027 | tipifarnib -0.174 | [4] 0.009 | [5] -0.026 | [6] -0.042 | [7] 0.01 | vorinostat 0.009 | silmitasertib 0.087 | [8] -0.013 | entospletinib 0.018

ZHX1 (UniProt Q9UKY1)
inactive: nilotinib 0.011 | [1] -0.012 | dasatinib 0 | [2] 0.06 | [3] -0.096 | quisinostat -0.035 | tipifarnib 0.007 | [4] 0.039 | [5] -0.047 | [6] -0.011 | [7] 0.043 | vorinostat -0.249 | silmitasertib -0.094 | [8] -0.018 | entospletinib -0.082

XPNPEP1 isoform 3 (UniProt Q9NQW7)
inactive: nilotinib 0.022 | [1] 0.016 | dasatinib -0.049 | [2] -0.004 | [3] 0.014 | quisinostat 0.024 | tipifarnib 0.011 | [4] 0.007 | [5] -0.005 | [6] -0.023 | [7] 0.006 | vorinostat -0.068 | silmitasertib -0.001 | [8] -0.019 | entospletinib 0.002

ZYG11A (UniProt Q6WRX3)
UniProt Q6WRX3, sequence (Q6WRX3 whole entry, looked up): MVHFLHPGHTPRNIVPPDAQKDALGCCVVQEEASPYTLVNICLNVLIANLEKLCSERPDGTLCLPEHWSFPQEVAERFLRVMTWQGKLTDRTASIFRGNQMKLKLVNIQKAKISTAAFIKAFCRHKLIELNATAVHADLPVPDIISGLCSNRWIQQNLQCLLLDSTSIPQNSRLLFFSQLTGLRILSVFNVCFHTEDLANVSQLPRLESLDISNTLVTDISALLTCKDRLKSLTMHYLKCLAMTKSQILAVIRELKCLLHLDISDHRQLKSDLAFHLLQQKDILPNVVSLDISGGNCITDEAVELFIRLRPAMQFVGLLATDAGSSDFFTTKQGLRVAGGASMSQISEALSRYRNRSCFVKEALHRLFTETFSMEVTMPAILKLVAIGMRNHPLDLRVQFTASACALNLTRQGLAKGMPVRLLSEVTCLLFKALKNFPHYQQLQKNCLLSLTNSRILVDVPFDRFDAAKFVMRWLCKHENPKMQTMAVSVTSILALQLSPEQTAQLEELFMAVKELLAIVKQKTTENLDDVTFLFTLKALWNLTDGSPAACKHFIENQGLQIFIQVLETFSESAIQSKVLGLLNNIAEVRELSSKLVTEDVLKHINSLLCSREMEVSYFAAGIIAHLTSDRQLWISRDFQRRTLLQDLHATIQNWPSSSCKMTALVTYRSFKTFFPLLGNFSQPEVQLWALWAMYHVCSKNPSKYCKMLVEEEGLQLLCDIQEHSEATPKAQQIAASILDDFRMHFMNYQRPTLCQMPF
active: vorinostat 0.719
inactive: nilotinib 0.151 | [1] -0.077 | [2] -0.227 | tipifarnib -0.124 | [5] 0.085 | [6] -0.068 | silmitasertib 0.17

UNKL (UniProt E9PDK2)
inactive: dasatinib -0.216 | [3] 0.006 | quisinostat 0.015 | [4] 0.045 | [7] -0.336 | [8] 0.003 | entospletinib 0.108

WSB1 (UniProt Q9Y6I7)
inactive: dasatinib -0.194 | [3] 0.012

ULK3 isoform 4 (UniProt Q6PHR2)
inactive: dasatinib 0.035 | [3] -0.181 | quisinostat -0.11 | [4] 0.296 | [5] 0.133 | [6] -0.157 | [7] -0.102 | vorinostat -0.05 | silmitasertib 0.242 | [8] 0.046 | entospletinib 0.273

YBEY (UniProt P58557)
inactive: dasatinib 0.067 | [3] -0.083 | [6] 0.044 | [7] 0.035 | vorinostat -0.136 | silmitasertib 0.063 | entospletinib 0.029

ZNF652 (UniProt Q9Y2D9)
inactive: quisinostat 0 | [4] -0.036 | [8] -0.042

VASN (UniProt Q6EMK4)
inactive: dasatinib 0.081 | [3] 0.027 | [6] -0.059 | vorinostat 0.233 | silmitasertib -0.263 | entospletinib -0.027

ZNF281 (UniProt Q9Y2X9)
inactive: dasatinib -0.041 | [3] 0.031 | quisinostat 0.151 | [4] -0.028 | [6] 0.02 | silmitasertib -0.084 | [8] -0.072
active: vorinostat -0.403

USP16 (UniProt Q9Y5T5)
UniProt Q9Y5T5, sequence (Q9Y5T5 whole entry, looked up): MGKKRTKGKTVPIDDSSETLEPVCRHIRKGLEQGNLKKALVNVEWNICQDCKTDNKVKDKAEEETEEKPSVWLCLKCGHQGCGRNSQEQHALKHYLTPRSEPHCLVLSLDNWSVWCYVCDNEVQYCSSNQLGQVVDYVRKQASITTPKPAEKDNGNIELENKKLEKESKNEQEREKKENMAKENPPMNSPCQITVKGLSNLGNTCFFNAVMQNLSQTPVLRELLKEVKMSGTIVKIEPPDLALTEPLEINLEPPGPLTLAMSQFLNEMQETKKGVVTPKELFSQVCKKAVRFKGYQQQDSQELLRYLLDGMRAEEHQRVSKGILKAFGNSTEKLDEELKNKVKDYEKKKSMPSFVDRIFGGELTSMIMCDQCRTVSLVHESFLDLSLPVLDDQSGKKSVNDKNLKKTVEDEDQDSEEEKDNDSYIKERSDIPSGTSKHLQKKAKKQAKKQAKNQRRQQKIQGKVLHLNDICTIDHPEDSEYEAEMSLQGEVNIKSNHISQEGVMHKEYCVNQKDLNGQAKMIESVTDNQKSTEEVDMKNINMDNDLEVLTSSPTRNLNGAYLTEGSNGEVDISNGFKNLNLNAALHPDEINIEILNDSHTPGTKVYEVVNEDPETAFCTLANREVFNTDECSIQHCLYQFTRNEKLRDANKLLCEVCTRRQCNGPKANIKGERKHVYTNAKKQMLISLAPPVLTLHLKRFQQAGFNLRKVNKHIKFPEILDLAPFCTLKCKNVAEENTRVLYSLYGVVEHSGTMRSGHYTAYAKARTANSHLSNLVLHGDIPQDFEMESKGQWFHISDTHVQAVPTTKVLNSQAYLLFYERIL
inactive: nilotinib 0.016 | [1] 0.005 | dasatinib 0.053 | [2] 0.014 | [3] 0.041 | quisinostat -0.014 | tipifarnib 0.016 | [4] 0.011 | [5] 0.023 | [6] 0.012 | [7] 0.019 | silmitasertib 0.012 | [8] -0.019 | entospletinib -0.031
active: vorinostat -0.272

ZFYVE19 isoform 3 (UniProt Q96K21)
inactive: [5] -0.002

ZNF346 (UniProt Q9UL40)
inactive: nilotinib -0.005 | [1] 0.02 | dasatinib -0.099 | [2] 0.021 | [3] 0.014 | quisinostat -0.014 | tipifarnib 0.015 | [4] 0.005 | [5] 0.011 | [6] 0.01 | vorinostat 0.137 | silmitasertib 0.018 | [8] -0.05 | entospletinib 0.02

WDR3 (UniProt Q9UNX4)
active: vorinostat -0.255
inactive: nilotinib 0.055 | [1] 0.001 | dasatinib -0.069 | [2] -0.016 | [3] 0.027 | quisinostat 0.044 | tipifarnib -0.003 | [4] 0.021 | [5] 0.023 | [6] 0.009 | [7] -0.031 | silmitasertib 0.044 | [8] 0.01 | entospletinib -0.001

ZSCAN21 (UniProt Q9Y5A6)
inactive: entospletinib -0.208

ZNF593 (UniProt O00488)
UniProt O00488, sequence (O00488 whole entry, looked up): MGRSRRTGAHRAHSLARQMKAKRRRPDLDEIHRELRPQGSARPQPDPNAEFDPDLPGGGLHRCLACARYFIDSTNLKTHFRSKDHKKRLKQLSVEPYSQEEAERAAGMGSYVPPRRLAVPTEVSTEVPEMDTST
inactive: dasatinib 0.125 | [3] -0.042 | quisinostat 0.02 | [4] 0.063 | [5] 0.295 | [6] 0.03 | [7] -0.029 | vorinostat 0.191 | silmitasertib -0.001 | [8] 0.044 | entospletinib 0.027

WIPI1 (UniProt Q5MNZ9)
UniProt Q5MNZ9, sequence (Q5MNZ9 whole entry, looked up): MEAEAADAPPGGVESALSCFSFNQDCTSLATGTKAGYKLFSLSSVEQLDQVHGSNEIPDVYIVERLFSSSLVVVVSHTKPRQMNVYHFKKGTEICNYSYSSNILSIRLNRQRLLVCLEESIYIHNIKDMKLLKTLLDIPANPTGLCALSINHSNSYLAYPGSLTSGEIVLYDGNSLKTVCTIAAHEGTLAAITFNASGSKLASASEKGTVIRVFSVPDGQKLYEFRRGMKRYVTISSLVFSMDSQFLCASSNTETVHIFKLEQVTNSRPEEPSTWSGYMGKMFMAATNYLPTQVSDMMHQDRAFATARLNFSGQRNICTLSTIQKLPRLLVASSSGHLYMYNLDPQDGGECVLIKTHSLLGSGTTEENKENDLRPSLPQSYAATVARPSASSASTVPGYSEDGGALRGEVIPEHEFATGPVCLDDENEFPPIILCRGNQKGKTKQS
inactive: nilotinib 0.011 | [1] -0.198 | dasatinib 0.06 | [3] -0.028 | quisinostat 0.013 | tipifarnib 0.003 | [4] -0.011 | [5] 0.009 | [6] 0.011 | vorinostat 0.088 | silmitasertib -0.051 | [8] 0.026 | entospletinib -0.001
active: [2] 0.314

ZFYVE19 (UniProt Q96K21)
inactive: nilotinib 0.014 | [1] -0.001 | dasatinib 0.007 | [2] 0.053 | [3] -0.041 | quisinostat -0.01 | tipifarnib 0.006 | [4] -0.003 | [5] 0.014 | [6] 0.003 | [7] 0.026 | vorinostat 0.105 | silmitasertib 0.002 | [8] 0.01 | entospletinib -0.012

UTRN isoform 2 (UniProt P46939)
inactive: [6] 0.21 | vorinostat 0.173 | silmitasertib -0.144 | entospletinib -0.424

UNC13A (UniProt Q9UPW8)
inactive: nilotinib 0.114 | [1] 0.046 | [2] 0.165 | tipifarnib 0.064 | [6] -0.048 | vorinostat -0.485 | silmitasertib 0.078

URGCP (UniProt Q8TCY9)
UniProt Q8TCY9, sequence (Q8TCY9 whole entry, looked up): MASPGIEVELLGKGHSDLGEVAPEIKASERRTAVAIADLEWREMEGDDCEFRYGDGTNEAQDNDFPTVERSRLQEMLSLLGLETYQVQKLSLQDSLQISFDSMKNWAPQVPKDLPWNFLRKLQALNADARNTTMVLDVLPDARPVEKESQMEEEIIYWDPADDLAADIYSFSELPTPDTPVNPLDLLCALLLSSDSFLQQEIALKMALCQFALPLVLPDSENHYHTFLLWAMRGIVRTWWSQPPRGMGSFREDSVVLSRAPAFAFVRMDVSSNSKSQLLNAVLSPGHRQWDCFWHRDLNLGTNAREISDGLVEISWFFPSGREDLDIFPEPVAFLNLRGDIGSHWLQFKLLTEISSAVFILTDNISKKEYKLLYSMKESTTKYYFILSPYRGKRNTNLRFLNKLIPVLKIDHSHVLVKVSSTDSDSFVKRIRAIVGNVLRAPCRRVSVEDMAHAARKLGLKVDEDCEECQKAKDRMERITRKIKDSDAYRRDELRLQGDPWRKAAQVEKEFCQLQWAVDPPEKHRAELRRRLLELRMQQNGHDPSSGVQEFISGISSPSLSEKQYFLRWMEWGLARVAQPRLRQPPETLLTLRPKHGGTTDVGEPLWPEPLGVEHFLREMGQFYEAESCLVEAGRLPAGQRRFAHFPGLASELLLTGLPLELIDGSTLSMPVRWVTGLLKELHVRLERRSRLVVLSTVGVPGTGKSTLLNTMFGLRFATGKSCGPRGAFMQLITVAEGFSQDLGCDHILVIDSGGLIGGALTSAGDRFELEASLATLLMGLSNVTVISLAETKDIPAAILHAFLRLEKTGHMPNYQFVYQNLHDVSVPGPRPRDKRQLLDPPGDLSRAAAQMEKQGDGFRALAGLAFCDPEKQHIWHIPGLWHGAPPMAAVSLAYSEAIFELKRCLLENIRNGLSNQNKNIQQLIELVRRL
inactive: nilotinib 0.028 | [1] 0.079 | dasatinib -0.204 | [2] -0.04 | [3] -0.145 | tipifarnib -0.008 | [7] 0

ZNF644 (UniProt Q9H582)
inactive: nilotinib -0.062 | [1] 0.153 | dasatinib 0.066 | [2] 0.017 | [3] -0.061 | quisinostat -0.026 | tipifarnib -0.012 | [4] 0.058 | [6] -0.167 | [7] -0.007 | vorinostat 0.222 | silmitasertib -0.092 | [8] 0.016 | entospletinib -0.022

YEATS4 (UniProt O95619)
UniProt O95619, sequence (O95619 whole entry, looked up): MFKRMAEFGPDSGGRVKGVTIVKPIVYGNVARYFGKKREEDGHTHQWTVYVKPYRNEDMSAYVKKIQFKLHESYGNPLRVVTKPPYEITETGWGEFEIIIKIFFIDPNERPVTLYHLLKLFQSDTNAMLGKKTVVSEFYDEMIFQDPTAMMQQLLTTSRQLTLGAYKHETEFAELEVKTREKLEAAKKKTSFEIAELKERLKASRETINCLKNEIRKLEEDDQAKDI
inactive: nilotinib 0.1 | [1] 0.154 | dasatinib 0.11 | [2] -0.196 | [3] 0.035 | quisinostat -0.038 | tipifarnib 0.071 | [4] -0.011 | [5] 0.018 | [6] 0.044 | [7] 0.042 | vorinostat 0.057 | silmitasertib -0.029 | [8] -0.046 | entospletinib -0.037

ZNF146 (UniProt Q15072)
inactive: dasatinib -0.028 | [3] 0.188

ZDHHC17 (UniProt Q8IUH5)
inactive: nilotinib -0.164 | [1] 0.039 | dasatinib -0.096 | [2] -0.115 | [3] -0.028 | quisinostat 0.045 | tipifarnib 0.118 | [4] -0.118 | [5] -0.047 | [7] 0.065 | [8] -0.067 | entospletinib 0.009

ZSWIM8 isoform 4 (UniProt A7E2V4)
inactive: nilotinib -0.009 | [1] 0.129 | dasatinib 0.085 | [2] 0.07 | [3] 0.042 | quisinostat -0.051 | tipifarnib -0.065 | [4] 0.067 | [6] -0.112 | [7] 0.079 | vorinostat -0.07 | silmitasertib 0.081 | [8] 0.071 | entospletinib -0.018

ZSCAN26 (UniProt Q16670)
UniProt Q16670, sequence (Q16670 whole entry, looked up): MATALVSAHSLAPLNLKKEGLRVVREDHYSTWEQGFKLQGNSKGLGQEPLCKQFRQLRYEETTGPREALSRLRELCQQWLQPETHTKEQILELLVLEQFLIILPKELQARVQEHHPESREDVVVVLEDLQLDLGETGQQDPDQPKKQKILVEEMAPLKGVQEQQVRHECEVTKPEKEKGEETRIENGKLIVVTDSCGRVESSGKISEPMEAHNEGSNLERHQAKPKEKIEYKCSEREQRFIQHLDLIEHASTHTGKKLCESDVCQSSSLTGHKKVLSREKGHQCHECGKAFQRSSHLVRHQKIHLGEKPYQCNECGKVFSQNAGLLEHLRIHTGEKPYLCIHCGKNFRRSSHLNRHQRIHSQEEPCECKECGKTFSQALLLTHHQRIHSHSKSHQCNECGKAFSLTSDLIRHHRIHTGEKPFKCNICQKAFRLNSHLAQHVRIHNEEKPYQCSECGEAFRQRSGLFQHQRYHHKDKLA
inactive: quisinostat 0.169 | [4] -0.093 | [8] -0.024

WAS (UniProt P42768)
UniProt P42768, sequence (P42768 whole entry, looked up): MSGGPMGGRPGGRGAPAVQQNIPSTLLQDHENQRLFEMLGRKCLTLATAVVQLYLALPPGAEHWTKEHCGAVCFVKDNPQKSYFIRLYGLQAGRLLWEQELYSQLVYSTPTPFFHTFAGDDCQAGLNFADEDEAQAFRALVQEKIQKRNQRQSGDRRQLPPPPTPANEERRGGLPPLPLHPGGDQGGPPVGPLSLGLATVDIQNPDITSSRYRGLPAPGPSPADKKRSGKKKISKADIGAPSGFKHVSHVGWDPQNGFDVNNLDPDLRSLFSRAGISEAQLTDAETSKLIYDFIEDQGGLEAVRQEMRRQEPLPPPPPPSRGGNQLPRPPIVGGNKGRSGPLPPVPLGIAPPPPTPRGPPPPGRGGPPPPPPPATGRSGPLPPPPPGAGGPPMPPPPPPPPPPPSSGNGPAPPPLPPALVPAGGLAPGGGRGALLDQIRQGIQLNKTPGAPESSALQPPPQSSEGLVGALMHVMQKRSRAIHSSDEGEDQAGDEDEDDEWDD
active: nilotinib 0.636
inactive: [1] -0.102 | dasatinib 0.095 | [2] 0.318 | [3] 0.129 | tipifarnib -0.064 | [6] 0.025 | vorinostat -0.07 | silmitasertib 0.025 | entospletinib -0.055

XPOT (UniProt F5GYW6)
inactive: [5] -0.192
